Experimental data taken from PubChem BioAssay (NCATS).
Unmarked numbers belong to inactive results. Inconclusive results are not listed. Entries that show only a call come without a potency. The source made the active and inactive calls. The call rests on the fitted dose curve; in most records, active means well fitted curve in the direction sought with a large enough effect; inconclusive means small, poorly fitted or top-dose-only effect, or another doubt; inactive means no such curve, though single readings can be large; an effect the other way counts as inactive or inconclusive.

Assays:
[1] = qHTS for Inhibitors of Plasmodium falciparum (DD2) proliferation (AID 504314); further: potency means the concentration at half of the fitted maximal effect
Method in brief: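 SYBR Green growth assay: 72 h compound exposure of infected red cells (2.5% hematocrit, 0.3% parasitemia), then lysis and overnight dye staining, fluorescence 485/535 nm. Values scaled between DMSO and 0.29 uM artemisinin controls.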

[2] = qHTS for Inhibitors of Plasmodium falciparum (GB4) proliferation (AID 504315); further: nearly all actives have a fitted effect of over 50% in size; further: potency means the concentration at half of the fitted maximal effect
Method in brief: (§1)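 Parasite growth measured as SYBR Green DNA fluorescence (ex 485, em 535 nm) after overnight lysis following 72 h culture at 37 °C, 0.3% parasitemia, 2.5% hematocrit. Values normalized against DMSO and 0.29 uM artemisinin controls, with plate-stack correction.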

[3] = qHTS for Inhibitors of Plasmodium falciparum (7G8) proliferation (AID 504316); further: series mostly up to about 6.7 µM; nearly all actives have a fitted effect of over 65% in size
Method in brief: as §1

[4] = qHTS for Inhibitors of Plasmodium falciparum (HB3) proliferation (AID 504318); further: nearly all actives have a fitted effect of over 60% in size; further: potency means the concentration at half of the fitted maximal effect
Method in brief: as §1

[5] = qHTS for Inhibitors of Plasmodium falciparum (CP250) proliferation (AID 504320)
Method in brief: as §1

[6] = target: Cytochrome P450 2C9 (Homo sapiens) (UniProt P11712); assay: qHTS Assay for Inhibitors and Substrates of Cytochrome P450 2C9 (AID 883); further: nearly all actives have a fitted effect of over 60% in size
Method in brief: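 Human CYP2C9 (10nM) with Luciferin-H at 100uM (its KM) in 25mM KPO4; compound preincubated 10 min at 37C, then NADPH regeneration for 60 min at 37C. Luciferin read by luminescence after detection reagent; normalized to 57uM sulphaphenazole as full inhibition.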

[7] = target: Cytochrome P450 3A4 (Homo sapiens) (UniProt P08684); assay: qHTS Assay for Activators of Cytochrome P450 3A4 (AID 885); further: nearly all actives have a fitted effect of over 65% in size
Method in brief: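 Luminescent readout of luciferin formed from 25 uM Luciferin-PPXE (KM level) by 20 nM CYP3A4 in 200 mM KPO4, with 60 min NADPH-driven reaction at room temperature after 10 min compound exposure. Ketoconazole (57 uM) defined 100% inhibition.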

Cytochrome P450 2C9 (Homo sapiens), sequence (P11712 whole entry, looked up): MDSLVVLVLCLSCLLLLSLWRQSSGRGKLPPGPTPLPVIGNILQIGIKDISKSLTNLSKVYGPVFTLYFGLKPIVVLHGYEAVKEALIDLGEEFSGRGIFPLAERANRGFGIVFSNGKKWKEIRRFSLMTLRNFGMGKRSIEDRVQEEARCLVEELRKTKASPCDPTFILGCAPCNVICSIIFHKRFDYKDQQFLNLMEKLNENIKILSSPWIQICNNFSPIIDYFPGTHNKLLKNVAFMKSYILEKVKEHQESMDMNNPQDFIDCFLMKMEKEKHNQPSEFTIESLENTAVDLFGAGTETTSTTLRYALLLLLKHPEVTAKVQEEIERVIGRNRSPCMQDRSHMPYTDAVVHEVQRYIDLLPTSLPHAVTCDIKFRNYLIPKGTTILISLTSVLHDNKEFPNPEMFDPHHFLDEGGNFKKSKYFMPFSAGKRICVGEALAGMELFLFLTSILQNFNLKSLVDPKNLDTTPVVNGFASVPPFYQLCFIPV
Cytochrome P450 3A4 (Homo sapiens), sequence (P08684 whole entry, looked up): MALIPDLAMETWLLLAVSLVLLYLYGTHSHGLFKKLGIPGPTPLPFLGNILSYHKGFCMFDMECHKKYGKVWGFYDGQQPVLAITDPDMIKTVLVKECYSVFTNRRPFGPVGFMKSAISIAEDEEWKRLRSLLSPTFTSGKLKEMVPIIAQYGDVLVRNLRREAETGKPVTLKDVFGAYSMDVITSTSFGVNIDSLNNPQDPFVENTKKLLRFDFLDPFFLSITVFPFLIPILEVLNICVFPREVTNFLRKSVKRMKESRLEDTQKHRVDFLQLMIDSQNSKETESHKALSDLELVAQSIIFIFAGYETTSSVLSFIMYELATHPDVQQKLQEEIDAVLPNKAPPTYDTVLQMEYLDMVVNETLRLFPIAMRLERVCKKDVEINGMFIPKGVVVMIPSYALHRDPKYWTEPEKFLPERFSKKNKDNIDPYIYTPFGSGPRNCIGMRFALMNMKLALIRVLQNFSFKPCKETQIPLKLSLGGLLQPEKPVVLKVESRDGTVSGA

| Compound | Potency [1] | Potency [2] | Potency [3] | Potency [4] | Potency [5] | Potency [6] | activity change, positive = activation [7] |
| --- | --- | --- | --- | --- | --- | --- | --- |
| CCOC(=O)CN1C(=O)N[C@@H](c2cccc(C(F)(F)F)c2)C(C(C)=O)=C1C | inactive | inactive | inactive | inactive | inactive |  |  |
| CCN(CC)CCCN1C=C2C(=O)C(C)(OC(=O)CCc3ccccc3)C(=O)C=C2C=C1c1ccc(C#N)cc1 (centres undefined) | inactive | inactive | inactive | inactive | inactive |  |  |
| COC(=O)C1=C(C(=O)OC)[C@@H]2N(C)c3ccccc3[C@@]23C[C@@H](CO)N(C(=O)c2cc(C)oc2C)C3=N1 | inactive | inactive | inactive | inactive | inactive |  |  |
| COC/C=C/C1=CC2=CC(=O)C(C)(OC(=O)c3cnc4ccccc4n3)C(=O)C2=CN1Cc1ccco1 (centres undefined) | inactive | inactive | inactive | inactive | inactive |  |  |
| CCOC(=O)[C@@]1([C@@H](NC(=O)OC)c2cccc(F)c2)CCCC1=O | inactive | inactive | inactive | inactive | inactive |  |  |
| COC(=O)CC=C[C@@H](C)[C@H](OC)c1cc(F)ccc1Br | inactive | inactive | inactive | inactive | inactive |  |  |
| CCN1C(=O)N[C@@H](c2cccc(F)c2)C(C(C)=O)=C1C | inactive | inactive | inactive | inactive | inactive |  |  |
| CCN(CC)CCCN1C=C2C(=O)C(C)(OC(=O)CCC(=O)OC)C(=O)C(Br)=C2C=C1c1ccc(OC)cc1 (centres undefined) | inactive | inactive | inactive | inactive | inactive |  |  |
| COC(=O)CCCC1=CC2=CC(=O)C(C)(OC(=O)c3cccs3)C(=O)C2=CN1Cc1ccccc1 (centres undefined) | inactive | inactive | inactive | inactive | inactive |  |  |
| CCOC(=O)CN1C(=O)N[C@@H](c2ccccc2)[C@@H](C(=O)OC)[C@H]1C | inactive | inactive | inactive | inactive | inactive |  |  |
| COc1cccc([C@@H]2Oc3ccc(Br)cc3C(=O)[C@@H]2OC(=O)Nc2cc(OC)c(OC)c(OC)c2)c1 | inactive | inactive | inactive | inactive | inactive |  |  |
| CCOC(=O)CN1C(=O)N[C@@H](CCc2ccccc2)C(C(=O)OC)=C1C | inactive | inactive | inactive | inactive | inactive |  |  |
| COC(=O)C1=C(C(=O)OC)[C@@H]2N(Cc3ccccc3)c3ccccc3[C@@]23CCC(=O)N(CC2CCCCC2)C3=N1 | inactive | inactive | inactive | inactive | inactive |  |  |
| CC#CCN1c2ccccc2[C@]23C[C@@H](C(=O)OC)N(C(=O)CC(C)C)C2=NC(C(=O)OC)=C(C(=O)OC)[C@H]13 | inactive | inactive | inactive | inactive | inactive |  |  |
| CCCCC1=CC2=CC(=O)C(C)(OC(=O)CC)C(=O)C2=CN1c1ccc(OC)cc1 (centres undefined) | inactive | inactive | inactive | inactive | inactive |  |  |
| COC(=O)C[C@H]1c2ccccc2[C@H]2C(=C[C@@H](C)[C@H]3C(=O)N(O)C(=O)[C@H]32)N1C(=O)OC | inactive | inactive | inactive | inactive | inactive |  |  |
| CCOC(=O)OC[C@H]1O[C@H](c2ccccc2)C=C[C@H]1OC(=O)OCC | inactive | inactive | inactive | inactive | inactive |  |  |
| COC(=O)[C@H]1[C@@H](C)N(Cc2ccccc2)C(=O)N[C@H]1c1cccc(C(F)(F)F)c1 | inactive | inactive | inactive | inactive | inactive |  |  |
| CC[C@@H](C)CN1C(=O)N[C@@H](c2ccccc2)C(C(C)=O)=C1C | inactive | inactive | inactive | inactive | inactive |  |  |
| COC(=O)C1=C(C(=O)OC)[C@@H]2N(C)c3ccc(OC)cc3[C@@]23C[C@@H](C(=O)OC)N(C(C)=O)C3=N1 | inactive | inactive | inactive | inactive | inactive |  |  |
| C=CCN1c2ccccc2[C@]23C[C@@H](C(=O)OC)N(C(C)=O)C2=NC(C(=O)OC)=C(C(=O)OC)[C@H]13 | inactive | inactive | inactive | inactive | inactive |  |  |
| C=CC1=C2C=C(C3CC3)N(Cc3ccco3)C=C2C(=O)C(C)(OC(=O)c2ccco2)C1=O (centres undefined) | inactive | inactive | inactive | inactive | inactive |  |  |
| C=CCOC(=O)C(C(C)=O)[C@@H](NC(=O)OC)c1cccc(C(F)(F)F)c1 (some centres undefined) | inactive | inactive | inactive | inactive | inactive |  |  |
| CCCCC1=CC2=CC(=O)C(C)(OC(=O)CC)C(=O)C2=CN1CCCN(CC)CC (centres undefined) | inactive | inactive | inactive | inactive | inactive |  |  |
| CCOC(=O)CN1C(=O)N[C@@H](CCc2ccccc2)[C@@H](C(=O)OC)[C@H]1C | inactive | inactive | inactive | inactive | inactive |  |  |
| CCCCC1=CC2=CC(=O)C(C)(OC(=O)CC)C(=O)C2=CN1c1ccncc1 (centres undefined) | inactive | inactive | inactive | inactive | inactive |  |  |
| COC(=O)CCCC1=CC2=C(c3ccccc3)C(=O)C(C)(OC(=O)C3CCCC3)C(=O)C2=CN1Cc1ccccc1 (centres undefined) | inactive | inactive | inactive | inactive | inactive |  |  |
| COC(=O)C1=C(C(=O)OC)[C@@H]2Nc3ccccc3[C@@]23C[C@@H](C(=O)OC)N(S(=O)(=O)c2cccs2)C3=N1 | inactive | inactive | inactive | inactive | inactive |  |  |

| Compound | Potency [1] | Potency [2] | Potency [3] | Potency [4] | Potency [5] | Potency [6] | activity change, positive = activation [7] |
| --- | --- | --- | --- | --- | --- | --- | --- |
| COC(=O)[C@H]1[C@H](CCc2ccccc2)NC(=O)N(Cc2ccccc2)[C@@H]1C | inactive | inactive | inactive | inactive | inactive |  |  |
| CCCCC1=CC2=CC(=O)C(C)(OC(=O)CC)C(=O)C2=CN1Cc1ccccc1 (centres undefined) | inactive | inactive | inactive | inactive | inactive |  |  |
| CCOC(=O)CN1C(=O)N[C@@H](c2cccc(C(F)(F)F)c2)[C@H](C(=O)OC)[C@H]1C | inactive | inactive | inactive | inactive | inactive |  |  |
| CCCCC1=CC2=CC(=O)C(C)(OC(=O)CC)C(=O)C2=CN1c1ccccc1 (centres undefined) | inactive | inactive | inactive | inactive | inactive |  |  |
| COC(=O)CCC(=O)OC1(C)C(=O)C2=CN(CCCCO)C(c3ccc(OC)cc3)=CC2=C(Br)C1=O (centres undefined) | inactive | inactive | inactive | inactive | inactive |  |  |
| CCCCC1=CC2=C(c3ccco3)C(=O)C(C)(OC(=O)c3ccc(OC)cc3)C(=O)C2=CN1CCOC (centres undefined) | inactive | inactive | inactive | inactive | inactive |  |  |
| COCCN1C(=O)N[C@@H](c2cccc(F)c2)C(C(=O)OC)=C1C | inactive | inactive | inactive | inactive | inactive |  |  |
| COC(=O)CCCC1=CC2=C(c3ccccc3)C(=O)C(C)(OC(=O)C3CCCC3)C(=O)C2=CN1CC(C)C (centres undefined) | inactive | inactive | inactive | inactive | inactive |  |  |
| COC(=O)CCC(=O)OC1(C)C(=O)C=C2C=C(C3CC3)N(CCN3CCOCC3)C=C2C1=O (centres undefined) | inactive | inactive | inactive | inactive | inactive |  |  |
| COCC(=O)N1CCc2nc(COc3ccccc3)c3c(c2C1)CO[C@@H](C)C3 | inactive | inactive | inactive | inactive | inactive |  |  |
| COC(=O)CCCC1=CC2=CC(=O)C(C)(OC(=O)CCc3ccccc3)C(=O)C2=CO1 (centres undefined) | inactive | inactive | inactive | inactive | inactive |  |  |
| CCCCC1=CC2=CC(=O)C(C)(OC(=O)CC)C(=O)C2=CN1C1CCCC1 (centres undefined) | inactive | inactive | inactive | inactive | inactive |  |  |
| COC(=O)N1CCc2cc(OC)c(OC)cc2C1Cc1ccc(OC)cc1 (centres undefined) |  |  |  |  |  | inactive | -32.2% [at 11.4 µM] |
| CCCCc1nc2c(c3c1C[C@H](C)OC3)CN(C(=O)c1cc(I)ccc1F)CC2 | inactive | inactive |  |  | inactive |  |  |
| CC#CCN1c2ccccc2[C@]23CCC(=O)N(CCCOC(C)C)C2=NC(C(=O)OC)=C(C(=O)OC)[C@H]13 | inactive | inactive |  |  | inactive |  |  |
| COC(=O)C1=C(C(=O)OC)[C@@H]2N(C)c3ccccc3[C@@]23C[C@@H](C(=O)OC)N(S(=O)(=O)c2c(C)noc2C)C3=N1 | inactive | inactive |  |  | inactive |  |  |
| COc1cc2c(cc1OC)[C@@H]1O[C@](CCCCN3C(=O)c4ccccc4C3=O)(C2)Oc2cc(C)n(-c3ccccc3)c(=O)c21 | 1690 nM (active) | 1350 nM (active) |  | 1200 nM (active) |  |  |  |
| CCCCc1nc2c(c3c1C[C@H](C)OC3)CN(C(=O)NCCCC(=O)OCC)CC2 | inactive | inactive |  | inactive | inactive |  |  |
| COC(=O)[C@@H]1[C@@H](C)N(CCc2cc(OC)c(OC)c(OC)c2)C(=O)N[C@H]1c1ccccc1 | inactive | inactive |  | inactive | inactive |  |  |
| CC1(OC(=O)CCc2ccccc2)C(=O)C=C2C=C(c3ccc(C#N)cc3)N(CCc3c[nH]c4ccccc34)C=C2C1=O (centres undefined) | inactive | inactive |  |  | inactive |  |  |
| CC(C)(C)N1C(=O)[C@@H]2[C@H]3[C@H](O)[C@H](O)CC(=NOCc4ccccc4)[C@H]3CC[C@H]2C1=O | inactive | inactive | inactive |  | inactive |  |  |
| C=CCN1c2ccccc2[C@]23C[C@@H](C(=O)OC)N(C(=O)C4CCC4)C2=NC(C(=O)OC)=C(C(=O)OC)[C@H]13 | inactive | inactive |  | inactive | inactive |  |  |
| COC/C=C/C1=CC2=CC(=O)C(C)(OC(=O)c3cnc4ccccc4n3)C(=O)C2=CN1c1ccc(OC)cc1 (centres undefined) | inactive | inactive |  |  | inactive |  |  |
| COC(=O)C1(C(=O)OC)CC(CO)C(=O)[C@@H]1c1ccccc1 (some centres undefined) | inactive | inactive |  |  | inactive |  |  |
| CCCCS(=O)(=O)N1C2=NC(C(=O)OC)=C(C(=O)OC)[C@@H]3N(C)c4ccccc4[C@]23C[C@H]1C(=O)OC | inactive | inactive |  |  | inactive |  |  |
| COC(=O)C1=C(C(=O)OC)[C@@H]2N(C)c3ccccc3[C@@]23C[C@@H](C(=O)OC)N(S(=O)(=O)c2cccs2)C3=N1 | inactive | inactive |  |  | inactive |  |  |
| CCCCC1=CC2=CC(=O)C(C)(OC(=O)CC)C(=O)C2=CN1CCc1ccc(Br)cc1 (centres undefined) | inactive | inactive | inactive |  | inactive |  |  |
